The full list was thinned out, with hits kept by preference.
Lassa entry inh: blocks Lassa virus binding to or entry into cells; Potency, µM (top dose mostly 37.9 µM), for inactives: top-dose activity change, negative = inhibition, actives largely listed as inhibitors; AID 540256; Lassa virus pseudotype entry inhibition, cell reporter; 300,000 tested, 1.2% active; calls by dose curve; tested in HEK293 cells; also: potency is read from the fitted curve at half-maximal effect; % is scaled to controls: 0 for no effect and ±100 for the full control effect; nearly all actives have a fitted effect of over 50% in size
AMA1-RON2 inh: disrupts binding of P. falciparum AMA1 to RON2; AID 720542; 360,000 tested, 0.2% active; Potency, µM (titrated, usually from 58.2 µM), for inactives: at the highest dose activity change, negative = inhibition, hits mostly inhibitors; AlphaScreen AMA1-biotinylated RON2 peptide binding; active = well fitted inhibition curve with a large enough effect; inconclusive = small, poorly fitted or top-dose-only effect; inactive = no such curve, though single readings can be large or run the other way;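 also: potency is read from the fitted curve at half-maximal effect; 0% = vehicle wells and -100% = peptide control; nearly all actives have a fitted effect of over 45% in size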
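AMA1 (3D7) with his tag at 25 nM final met compounds first, then biotinylated RON2 peptide at 25 nM; detection used donor plus acceptor beads, 10 µg/mL apiece, read by AlphaScreen after 30 min at room temperature.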
Shiga toxin inh: Shiga toxin inhibition | Vero cells, Shiga toxin protein synthesis inhibition reporter | inhibition, % at 38.7 µM | 290,000 tested, 9.2% active | AID 2315; in the data active = inhibition mostly above about 28%, no sharp cut-off; inactive = mostly below about 43%; also: 0% is about no effect
Marburg entry inh: blocks Marburg virus binding to or entry into cells; Marburg virus pseudotyped entry inhibition, cell reporter; AID 540276; 300,000 tested, 1.8% active; Potency, µM (top dose mostly 37.8 µM), inactives show at the highest dose activity change, negative = inhibition, actives largely listed as inhibitors; calls by dose curve; tested in HEK293 cells; also: potency is read from the fitted curve at half-maximal effect; % is scaled to controls: 0 for no effect and ±100 for the full control effect
Cycloheximide cs: counter-screen hit for Shiga toxin inhibitors, cycloheximide | AID 2314 | 300,000 tested, 12% active | max response, % | cell reporter, cycloheximide protein synthesis inhibition counterscreen; in the data active = max response mostly above about 13%, no sharp cut-off; inactive = mostly below about 14%; also: read at 38.3 µM for the half of the compounds with a filed dose; 0% is about no effect
An asterisk follows results filed as active; [ ] = remark or other dose.

Results for Cc1cccc(NC(=O)c2c(O)c3ccccc3[nH]c2=O)c1 ?
AMA1-RON2 inh: 49%; Shiga toxin inh: 38*; Cycloheximide cs: 33*

What do the screens show for `O=c1[nH]nc2c3ccccc3occ1-2`?
AMA1-RON2 inh: -11%

Results for Cc1cc(C)n2nc(-c3ccc(F)cc3)nc2n1 ?
Lassa entry inh: inconclusive; AMA1-RON2 inh: 8%; Shiga toxin inh: 84; Marburg entry inh: 5%; Cycloheximide cs: 24*

What do the screens show for `O=C(CCNS(=O)(=O)c1ccccc1)N1CCCCCC1`?
AMA1-RON2 inh: 6%; Shiga toxin inh: 47; Cycloheximide cs: 32*

What do the screens show for `CN1CCC(=O)N(C(CSc2ccc(Br)cc2)c2ccccc2)CC1` (stereo not drawn)?
Shiga toxin inh: 83*; Cycloheximide cs: 33*

What do the screens show for `Cc1ccccc1OCC(=O)Nc1ccc(OCc2cc(=O)n3ccsc3n2)cc1`?
Lassa entry inh: -2%[46.1 µM]; Marburg entry inh: 6%[46.1 µM]

Results for COc1cc(C(=O)N/N=C/c2ccc(OC(=O)c3ccccc3)c(OC)c2)ccc1O ?
Lassa entry inh: -26%; AMA1-RON2 inh: -22%; Shiga toxin inh: -4; Marburg entry inh: 19%; Cycloheximide cs: 6

How did O=C(Nc1ccc(Br)cc1)C1CC(c2c(F)cccc2Cl)=NO1 (stereo not drawn) do in these assays?
AMA1-RON2 inh: -4%; Shiga toxin inh: 16; Cycloheximide cs: 13*

What do the screens show for `CN1CCN(C2=Nc3ccccc3Oc3ccc(Cl)cc32)CC1`?
Lassa entry inh: -27%; AMA1-RON2 inh: -17%; Shiga toxin inh: -12; Marburg entry inh: 12µM*; Cycloheximide cs: -4

Results for O=C(COc1ccccc1[N+](=O)[O-])Nc1cccnc1 ?
Lassa entry inh: inconclusive; AMA1-RON2 inh: 6%; Shiga toxin inh: 90*; Marburg entry inh: 11%; Cycloheximide cs: 31*

What do the screens show for `O=C(c1cnn2c(C(F)(F)F)cc(-c3cccs3)nc12)N1CCN(C(c2ccccc2)c2ccccc2)CC1`?
Lassa entry inh: inconclusive; AMA1-RON2 inh: 15%; Shiga toxin inh: -2; Marburg entry inh: 13µM*; Cycloheximide cs: 9

Results for CCc1ccc(Nc2n[n+](-c3ccccc3)c(-c3ccc(SC)cc3)s2)cc1 ?
AMA1-RON2 inh: 0%; Shiga toxin inh: 34*; Cycloheximide cs: 33*

Results for Cc1ccc(-c2c(C)sc(=NC(=O)c3ccco3)n2C)cc1 ?
Lassa entry inh: 11%; AMA1-RON2 inh: -5%; Shiga toxin inh: 97*; Marburg entry inh: -2%; Cycloheximide cs: 67*

Results for O=C(Nc1ccccc1)OCCOc1cccc(Br)c1 ?
Lassa entry inh: -10%; AMA1-RON2 inh: 12%; Shiga toxin inh: 8; Marburg entry inh: -2%; Cycloheximide cs: 2

Results for Cc1cc(C)n2nc(C(=O)NCCc3ccccc3)nc2n1 ?
Lassa entry inh: inconclusive; AMA1-RON2 inh: 8%; Shiga toxin inh: 92*; Marburg entry inh: 0%; Cycloheximide cs: 68*

Results for O=C(Nc1cc(Br)ccc1O)C1CC(c2c(F)cccc2Cl)=NO1 (stereo not drawn) ?
AMA1-RON2 inh: -9%; Shiga toxin inh: -1; Cycloheximide cs: 1

Results for COc1ccccc1CNC(=O)c1cccc(S(=O)(=O)N2CCCC2)c1 ?
Lassa entry inh: 3%; AMA1-RON2 inh: -3%; Marburg entry inh: 29%

What do the screens show for `CCOC(=O)c1cccc(NC(=O)c2ccc(NC(=O)c3ccco3)cc2)c1`?
AMA1-RON2 inh: -17%; Shiga toxin inh: -14; Cycloheximide cs: -3

Results for O=C(C[C@H]1CC[C@@H]2[C@H](COC[C@@H](O)CN2Cc2cccc(F)c2)O1)NCC1CCCCC1 ?
AMA1-RON2 inh: 5%

How did COc1ccc(NC(=O)CN2CCN(CC(=O)Nc3ccccc3OC)CC2)c(OC)c1 do in these assays?
AMA1-RON2 inh: 0%; Shiga toxin inh: -9; Cycloheximide cs: -2

How did CC1CCCCN1C(=O)CSCC(=O)Nc1nc(-c2cccs2)cs1 (stereo not drawn) do in these assays?
AMA1-RON2 inh: -13%; Shiga toxin inh: 37*; Cycloheximide cs: 24*

How did c1cc[n+]2c(c1)-c1cccc[n+]1CC2 do in these assays?
Shiga toxin inh: 8; Cycloheximide cs: 4

Results for COc1ccc(Nc2oc(COc3ccc(OC)cc3)nc2C#N)cc1 ?
Lassa entry inh: inconclusive; AMA1-RON2 inh: inconclusive; Shiga toxin inh: 3; Marburg entry inh: 6.5µM*; Cycloheximide cs: -2

How did O=C(Nc1cccc2ccccc12)c1cccc([N+](=O)[O-])c1 do in these assays?
AMA1-RON2 inh: -1%; Shiga toxin inh: -9; Cycloheximide cs: 2

What do the screens show for `c1cncc(-c2noc(-c3ccco3)n2)c1`?
Lassa entry inh: 16%; AMA1-RON2 inh: 4%; Shiga toxin inh: 87*; Marburg entry inh: 3%; Cycloheximide cs: 56*

How did Cc1ccc(C(=O)N/C(=C\c2sccc2C)C(=O)NCc2ccco2)cc1 do in these assays?
Lassa entry inh: -3%; AMA1-RON2 inh: 5%; Shiga toxin inh: -4; Marburg entry inh: -7%; Cycloheximide cs: -3

What do the screens show for `C#CCN1C(=O)[C@]2(OCCC=C[C@H]2C)c2ccccc21`?
Lassa entry inh: inconclusive; Marburg entry inh: 43%[14.2 µM]

What do the screens show for `Cc1ccc(NC(=O)c2cc(N(C)C)ccc2[P+](=O)O)cc1`?
Lassa entry inh: 23%; AMA1-RON2 inh: 1%; Shiga toxin inh: 105*; Marburg entry inh: inconclusive; Cycloheximide cs: 84*

Results for O=S(=O)(Nc1nc2ccccc2nc1N1CCN(c2ccccn2)CC1)c1ccc(Cl)cc1 ?
AMA1-RON2 inh: 3%; Shiga toxin inh: 38; Cycloheximide cs: 15*

Results for CN(CC1CCCO1)S(=O)(=O)c1ccc(C(=O)Nc2nccs2)cc1 (stereo not drawn) ?
AMA1-RON2 inh: 28%; Shiga toxin inh: 22*; Cycloheximide cs: 24*

What do the screens show for `O=C(c1ccc(COc2ccccc2Br)o1)N1CCCCCC1`?
Lassa entry inh: 10%; AMA1-RON2 inh: -5%; Shiga toxin inh: 32*; Marburg entry inh: -4%; Cycloheximide cs: 26*

What do the screens show for `CCCCN(CCCC)C(=O)CN(C)S(=O)(=O)c1ccc2c(c1)c(=O)n(C)c(=O)n2C`?
Lassa entry inh: 3%[46.1 µM]; Marburg entry inh: -5%[46.1 µM]

Results for O=c1[nH]c2ccccc2n1CCC1CCCCC1 ?
Lassa entry inh: 2%; AMA1-RON2 inh: -6%; Shiga toxin inh: 23; Marburg entry inh: -18%; Cycloheximide cs: 47*

How did COc1cc(C(=O)O/N=C2\C=CC(=O)C(C)=C2)cc(OC)c1OC do in these assays?
Lassa entry inh: inconclusive; AMA1-RON2 inh: 5%; Shiga toxin inh: 101*; Marburg entry inh: inconclusive; Cycloheximide cs: 71*

How did COCCN1CCN(C(=O)c2cc(COc3cncc(Cl)c3)on2)CC1 do in these assays?
Lassa entry inh: -21%; AMA1-RON2 inh: 7%; Shiga toxin inh: -7; Marburg entry inh: inconclusive; Cycloheximide cs: -2

Bioassay records as filed in PubChem.
